From PubChem
Rows were chosen to be rich in hits. Some 28% of all compounds tested hit in one or more screens of this group.
CYP2C19 inh: inhibitors of human CYP2C19; hit rate 21% among 96,000; inhibition, % at 5 µM; CYP2C19 Supersomes, luciferin-H EGE luminescence, 30 min; P33261;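 active = CYP2C19 inhibition above a set limit at 5 µM in the primary screen, cut at about 50% in these data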
PLK1 PBD inh: inhibitors of human Plk1 polo box domain binding | P53350 | Plk1 PBD phosphopeptide binding, fluorescence polarization | inhibition, %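 (tested at about 20 µM)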 | hit rate 0.13% among 97,000 | AID 693; in the data active = inhibition above about 34%, passing the limit was not always enough
PLK1 inh: inhibitors of human PLK1 kinase. recombinant PLK1 kinase, TR-FRET peptide phosphorylation. inhibition, % at 10 µM. AID 619. P53350. hit rate 0.53% among 97,000;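 active = inhibition of 50% or more in the single-concentration screen; inactive = inhibition below 50%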
CYP2C9 inh: blocks human cytochrome P450 2C9 | CYP2C9 Supersomes, luciferin-H conversion, luminescence | inhibition, % at 5 µM | hit rate 20% among 96,000;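 active = blocking of liver enzyme CYP2C9 beyond about 50% at 5 µM, limit read from the data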
Target sequence (P11712 whole entry, looked up): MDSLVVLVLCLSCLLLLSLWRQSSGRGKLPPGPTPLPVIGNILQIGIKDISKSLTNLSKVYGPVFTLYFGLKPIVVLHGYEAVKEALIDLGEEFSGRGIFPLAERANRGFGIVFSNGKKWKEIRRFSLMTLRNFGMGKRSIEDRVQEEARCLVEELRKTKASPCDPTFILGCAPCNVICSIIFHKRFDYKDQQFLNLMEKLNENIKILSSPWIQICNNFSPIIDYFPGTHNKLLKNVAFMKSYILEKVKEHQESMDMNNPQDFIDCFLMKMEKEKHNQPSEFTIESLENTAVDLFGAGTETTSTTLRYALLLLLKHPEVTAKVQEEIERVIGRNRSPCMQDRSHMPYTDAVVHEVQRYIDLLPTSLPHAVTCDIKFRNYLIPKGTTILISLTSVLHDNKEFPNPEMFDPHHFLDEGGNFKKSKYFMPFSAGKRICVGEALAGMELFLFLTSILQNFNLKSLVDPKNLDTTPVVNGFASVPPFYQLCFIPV
CYP2C9 act: CYP2C9 (human) activation. activation factor at 5 µM. hit rate 1.4% among 96,000. P11712. recombinant CYP2C9, luciferin-H conversion, luminescence; hits give high values; factor 1 = untreated enzyme, 0 = blocked. AID 1024;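 active = activation factor of 2 or more for CYP2C9 at a 5 µM dose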
CYP2C19 act: cytochrome P450 2C19 (human) activation | P33261 | recombinant CYP2C19, luciferin-H EGE luminescence; hits give high values; 0 = fully inhibited enzyme, 1 = untreated enzyme | activation factor at 5 µM | 96,000 tested, under 10 active;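 active = activation factor of at least 2 at 5 µM in the primary screen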
A number is an active result; . = inactive; / = no result shown.

SMILES	CYP2C19 inh	PLK1 PBD inh	PLK1 inh	CYP2C9 inh	CYP2C9 act	CYP2C19 act
Cn1c(SCC(=O)c2ccccc2F)nnc1C1CC1	.	.	.	.	.	.
O=C1Nc2ccccc2OC1CC(=O)N1CCN(c2cccc(C(F)(F)F)c2)CC1 (stereo not drawn)	.	.	.	72	.	.
COC(=O)C(O)(CC(=O)Nc1ccccc1OC)C(F)(F)F (stereo not drawn)	/	.	.	/	/	/
O=C(O)c1ccc(COCC(F)(F)C(F)F)o1	.	.	.	.	.	.
CC(=O)c1ccc(N2CCN(C(=O)C3(S(=O)(=O)c4ccc(Cl)cc4)CC3)CC2)cc1	.	.	.	.	.	.
CCOC(=O)c1c(C)nc2sc3c(=O)n(-c4ccc(C(C)=O)cc4)cnc3c2c1-c1ccc(Cl)cc1	94	.	.	88	.	.
Cc1ccc(S(=O)(=O)Nc2ccc(S(=O)(=O)NC(C)(C)C)cc2)cc1	.	.	.	86.6	.	.
CCOC(=O)NC(NC(=S)Nc1ccccc1[N+](=O)[O-])C(Cl)(Cl)Cl (stereo not drawn)	98.3	.	.	93.2	.	.
O=C(NCc1cccs1)c1ccc(CS(=O)(=O)c2ccc(Cl)cc2)o1	52	.	.	72	.	.
O=C(CCS(=O)(=O)c1cccc2nsnc12)NC1CCCCCC1	.	.	.	.	.	.
O=C(NC1CCN(Cc2ccccc2)CC1)C1COc2ccccc2O1 (stereo not drawn)	.	.	.	.	.	.
Cc1cc(=O)oc2cc(OC(=O)CCN3C(=O)c4ccccc4C3=O)ccc12	.	.	.	.	.	.
O=c1oc2ccccc2n1CCn1c2ccccc2c2nc3ccccc3nc21	78	.	.	64	.	.
O=C(Cn1cnc2c(nnn2Cc2ccc(F)cc2)c1=O)N1CCCc2ccccc21	/	.	.	/	/	/
O=C(NCc1cc(C(F)(F)F)cc(C(F)(F)F)c1)C1CC(c2cccc([N+](=O)[O-])c2)=NO1 (stereo not drawn)	.	.	.	.	.	.
Cc1n[nH]c(C)c1S(=O)(=O)N1CCC(C(=O)N2CCn3c2nc2ccccc23)CC1	66	.	.	.	.	.
Cn1ncc(C#N)c1NC(=O)C1CC(c2c(F)cccc2Cl)=NO1 (stereo not drawn)	77	.	.	72	.	.
COc1cccc(CN2CCN(C(=O)CC(C)C)CC2)c1	.	/	/	.	.	.
Cc1ccc(CNc2ccc(N3CCOCC3)c(C(=O)O)c2)s1	.	.	.	.	.	.
Cc1cc(C)n(C(=O)C2CCCN2S(=O)(=O)c2ccc(Cl)cc2)n1 (stereo not drawn)	.	.	.	.	.	.
CCC(Sc1n[nH]c(=O)[nH]c1=O)C(=O)OCc1ccccc1 (stereo not drawn)	.	.	.	.	.	.
O=C(Nc1cccc(Oc2ccc3c(c2)C(=O)NC3=O)c1)c1ccco1	.	.	.	.	.	.
CC1(C)Cc2c(C#N)c(SCC(=O)c3ccccc3)nc(N3CCOCC3)c2CO1	62	.	.	92	.	.
CC1C(=O)CCN(C(C)(C)C)C1C (stereo not drawn)	.	.	.	.	.	.
O=C1c2cccnc2C(=O)N1Cc1ccc2c(c1)OCO2	.	/	/	.	.	.
SMILES	CYP2C19 inh	PLK1 PBD inh	PLK1 inh	CYP2C9 inh	CYP2C9 act	CYP2C19 act
CCC(CC)NC(=O)COC(=O)c1ccc(NS(=O)(=O)c2ccc3c(c2)OCCO3)cc1	84	.	.	99	.	.
Cc1coc(C)c1C(=O)CC1(O)C(=O)N(CCc2ccccc2)c2ccccc21 (stereo not drawn)	.	.	.	.	.	.
CC1(C)CC2CC(C)(CN2C(=O)c2cccs2)C1 (stereo not drawn)	74	.	.	.	.	.
Cc1cccc(N(CC(=O)NCc2ccco2)C(=O)CCC(=O)Nc2ccccn2)c1	58	/	/	.	.	.
Cc1ccc(NC(=O)/C(=C\c2ccc([N+](=O)[O-])cc2)NC(=O)c2ccccc2)cc1	.	.	.	.	.	.
Cc1cc(C)n2nc[n+](C)c2n1	.	.	.	.	.	.
CC1CCCN(C(=O)Cc2ccc(F)cc2)C1 (stereo not drawn)	73	.	.	.	.	.
COc1cccc(N(CC(=O)NCCSc2ccc(Cl)cc2)S(C)(=O)=O)c1	.	.	.	.	.	.
O=C(NCCCn1ccnc1)c1cc(-c2ccc3c(c2)OCO3)on1	66	.	.	.	.	.
O=[N+]([O-])c1cc(C(F)(F)F)ccc1NCCc1c[nH]c2ccc(O)cc12	.	.	.	75	.	.
N#Cc1nc(COc2ccccc2Cl)oc1NCc1cccnc1	91	.	.	.	.	.
N#CC(C#N)=c1ccc2c(c1)N1C3=C(CCCC3)CC3CCCCC31N=2 (stereo not drawn)	90.0	.	.	97.8	.	.
COc1ccc(CCNC(=O)c2c[nH]c3ccccc3c2=O)cc1OC	50	/	/	.	.	.
